Screens deposited in PubChem BioAssay by National Center for Advancing Translational Sciences (NCATS).
The sample as a whole holds a higher share of hits than the screen did.
CXXC DNA block: MLL CXXC-DNA interaction inhibition; MLL-CXXC / FITC-HOXA9 DNA fluorescence polarization; Q03164; Potency, µM (series often up to 115 µM), without a hit: top-dose activity change, negative = inhibition, hits mostly inhibitors; 290,000 compounds, 0.037% hits; active means well fitted inhibition curve with a large enough effect in the polarisation, with a control signal flat, not every such curve was filed as active; inconclusive means small, poorly fitted or top-dose-only effect, or effect the other way, or a change in a side signal; inactive means no such curve, though single readings can be large or run the other way; the % refers to the polarisation; further: potency means the concentration at half of the fitted maximal effect
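Steps: dispense CXXC domain solution (7 uM) → pin compounds or unlabeled HOX-A9 DNA control → 5 min ambient → add FLSN-HOX-A9 solution (50 nM) → spin → 30 min ambient → fluorescence polarization. Tris pH 7.5/NaCl/DTT/BSA buffer.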
Menin-MLL FL inh: inhibitors of human menin-MLL interaction, wild-type MLL peptide | Fluorescence polarization, fluorescein-MLL peptide displacement from menin | FP activity change, % at 61.4 µM | 290,000 tested, under 10 active; active means well fitted curve in the direction sought with a large enough effect in the polarisation, not every such curve was filed as active; inconclusive means small, poorly fitted or top-dose-only effect, or effect the other way, or a change in a side signal; inactive means no such curve, though single readings can be large or run the other way; the % refers to the polarisation; further: % of control where 0% means no effect
Menin-MLL TR inh: inhibitors of human menin-MLL interaction, mutant MLL peptide. Menin + Texas Red MLL mutant peptide, fluorescence polarization. Potency, µM (doses to about 61.6 µM), without a hit: at the highest dose FP activity change, negative = inhibition, actives largely listed as inhibitors. 270,000 compounds, 0.23% hits; active means well fitted inhibition curve with a large enough effect in the polarisation, with a control signal flat, not every such curve was filed as active; inconclusive means small, poorly fitted or top-dose-only effect, or effect the other way, or a change in a side signal; inactive means no such curve, though single readings can be large or run the other way; the % refers to the polarisation; further: potency means the concentration at half of the fitted maximal effect; % of control where 0% means no effect
* hit, by the source's call; ? = inconclusive; / = no result given; ! = not confirmed by another sample.

SMILES	CXXC DNA block	Menin-MLL FL inh	Menin-MLL TR inh
CCCCNC(=O)NS(=O)(=O)c1ccc(CO)cc1	/	-25.5	-5.3%
O=C(Cn1c(=O)oc2cc(S(=O)(=O)N3CCCC3)ccc21)NC1CCCc2ccccc21 (stereo unspecified)	23.3%	6.5	31.6µM*
O=C(Nc1nc2c(s1)CN(Cc1ccccc1)CC2)c1cccc(S(=O)(=O)N2CCc3ccccc32)c1	?	?	7.08µM*
CCOc1cc(CNc2ccc(N3CCCC3)cc2)cc(Cl)c1OC	-0.9%	-4.0	?
COc1ccc(C(=O)Nc2ccccc2C(=O)N/N=C/c2cccc3ccccc23)cc1	30.6%	5.5	28.2µM*
N#CCCn1c(=O)c(-c2ccc(F)cc2)nc2cnc(Oc3cccc(Cl)c3)nc21	/	?	-18.1%
OC[C@H]1OC(O)(CN2CCOCC2)[C@H](O)[C@@H]1O (stereo partly specified)	/	-0.8	-7.0%
CN(C)c1ncc2nc(-c3ccc(Cl)cc3)c(=O)n(CCC#N)c2n1	/	?	1.3%
C[C@H](O)C(N)C(=O)O (stereo partly specified)	/	-5.1	8.0%
COc1cc(NCc2ccc3nc(N)nc(N)c3c2C)cc(OC)c1OC	11.7%	0.2	25.1µM*!
CCOC(=O)c1c(NC(C)=O)sc2c(OCC(O)CN(CC)CC)c(Br)ccc12 (stereo unspecified)	?	-1.5	?
CC[C@H](C)[C@H](NC(=O)[C@H](Cc1ccc(O)cc1)NC(=O)[C@H](Cc1cnc[nH]1)NC(=O)[C@H](CCCNC(=N)N)NC(=O)[C@H](CC(C)C)NC(=O)[C@H](C)NC(=O)[C@H](CO)NC(=O)[C@H](Cc1ccc(O)cc1)NC(=O)[C@H](Cc1ccc(O)cc1)NC(=O)[C@H](CCCNC(=N)N)NC(=O)[C@H](C)NC(=O)[C@H](CC(C)C)NC(=O)[C@H](CC(=O)O)NC(=O)[C@H](CCC(=O)O)NC(=O)[C@H](C)NC(=O)[C@@H]1CCCN1C(=O)[C@H](C)NC(=O)[C@H](CC(=O)O)NC(=O)[C@H](CCC(=O)O)NC(=O)CNC(=O)[C@@H]1CCCN1C(=O)[C@H](CC(N)=O)NC(=O)[C@H](CC(=O)O)NC(=O)[C@@H]1CCCN1C(=O)[C@H](CCCCN)NC(=O)[C@H](CO)NC(=O)[C@@H]1CCCN1C(=O)[C@@H](N)Cc1ccc(O)cc1)C(=O)N[C@@H](CC(N)=O)C(=O)N[C@@H](CC(C)C)C(=O)N[C@H](C(=O)N[C@H](C(=O)N[C@@H](CCCNC(=N)N)C(=O)N[C@@H](CCC(N)=O)C(=O)N[C@@H](CCCNC(=N)N)C(=O)N[C@@H](Cc1ccc(O)cc1)C(N)=O)[C@@H](C)O)[C@@H](C)CC	/	-0.8	-1.6%
COc1cc(C2C(C#N)=C(N)Oc3c2ccc2ccccc32)ccc1OCC(=O)Nc1ccccc1C (stereo unspecified)	25.6%	4.1	25.1µM*
COc1ccc(C(=O)c2coc3ccc(OC(C)=O)cc23)cc1	24.1%	1.5	16.2%
Cn1cc(/C=N/n2cnc3scc(-c4ccc(Cl)cc4)c3c2=O)c2ccccc21	5.6%	-0.1	11.2µM*
COc1ccc(-c2nn(CC(=O)Nc3ccc(Cl)c(Cl)c3)c(=O)c3ccccc23)cc1	17.2%	6.2	10µM*
COc1ccc(NCc2cc(=O)[nH]c3ccccc23)cc1	21.5%	-21.2	39.8µM*
CCCNC(=O)N1N=C(c2ccc(N)cc2)c2cc3c(cc2C1C)OCO3 (stereo unspecified)	/	3.0	?
O=C(c1ccccc1)N1N=C(c2ccccc2O)CC1c1ccccc1 (stereo unspecified)	?	3.0	28.2µM*
CC(C)CCC[C@@H](C)[C@H]1CC[C@H]2[C@@H]3CC=C4CC(O)CC[C@]4(C)[C@H]3CC[C@]12C (stereo partly specified)	/	-1.1	-3.5%
O=C(Nc1nc2ccccc2s1)c1cccc(S(=O)(=O)N2CCc3ccccc32)c1	2.3%	11.3	/
C/C(=C\COc1c2ccoc2cc2oc(=O)ccc12)CCC(O)C(C)(C)O (stereo unspecified)	/	-1.8	-7.0%
COC(=O)c1ccc(NC(=O)COc2ccc(C3C(C#N)=C(N)Oc4c3ccc3ccccc43)cc2OC)cc1 (stereo unspecified)	32.7%	-1.2	?
C[C@@H](C(=O)Nc1ccc2ccccc2c1)[C@H]1C[C@]1(C)[C@H](N)c1ccccc1	/	0.8	-18.7%
CN(C)c1ncc2nc(-c3ccccc3)c(=O)n(CCC#N)c2n1	/	?	28.2µM*
SMILES	CXXC DNA block	Menin-MLL FL inh	Menin-MLL TR inh
CCCOc1cccc(C(=O)NC(=S)Nc2ccc(N3CCN(C)CC3)cc2)c1	-3.9%	0.1	-2.8%
CCOc1ccc2nc3cc(NCc4ccc(OC)cc4)ccc3c(N)c2c1	7.0%	?	11.2µM*
CCCCN(CC)CCNC(=O)c1cc2c(-c3ccc(Cl)cc3)nn(C)c2s1	-0.5%	0.7	17.8µM*
CCOc1cccc(C(=O)NC(=S)Nc2ccc(N3CCN(CC)CC3)cc2)c1	-2.4%	-7.8	7.08µM*
Nc1nc(Cl)nc2c1ncn2C1OC(CO)C(O)C1F (stereo unspecified)	/	-2.8	0.8%
CC12CCC=CC1C(c1cccc(Br)c1)N(Cc1ccccc1)C2=O (stereo unspecified)	/	1.2	-11.9%
Cc1csc(NC(=O)CSc2nnc(NC(=O)COc3ccc(Cl)cc3)s2)n1	13.2%	18.1	25.1µM*
COc1ccc(C(C[N+](=O)[O-])c2c(-c3ccccc3)cc3ccccn23)cc1OC (stereo unspecified)	6.7%	3.4	-1.0%
Cc1ccc(O)c(Nc2nc(-c3ccccc3)nc3ccccc23)c1	15.9%	-1.9	?
Cc1nc2ccc(C(=O)O)cc2c2c1CC(C)S2 (stereo unspecified)	8.9%	15.3	20µM*
O=C(NNC(=O)c1cc2cc3ccccc3nc2s1)c1cccc(Cl)c1	12.1%	6.5	?
CN(C)CCCN1C(=O)c2cccc3cccc(c23)C1=O	-3.6%	-0.3	14.3%
Cc1ccc(SCC(c2ccccc2)N2CCN(CC(C)C)CCC2=O)cc1 (stereo unspecified)	/	-0.4	-24.7%
C=C[C@@H]1[C@@H](C)[C@H](C)C(=O)C([C@H](O)C(C)C)[C@@H]1C (stereo partly specified)	/	-2.8	-0.6%
CC(=O)c1ccc(-c2cccc(C3C4C=CCCC4(C)C(=O)N3Cc3ccccc3)c2)cc1 (stereo unspecified)	/	0.9	?
O=C(Nc1nc(-c2ccccc2)cs1)C1COc2ccccc2O1 (stereo unspecified)	17.1%	4.6	-19.5%
COc1cc2c3nnc(-c4ccccc4)c-3cn(Cc3ccccc3F)c2cc1OC	5.7%	?	12.6µM*
O=C(Cn1c(=O)oc2cc(S(=O)(=O)N3CCCC3)ccc21)Nc1ccc(C(F)(F)F)cc1	13.3%	-0.9	25.1µM*
COc1cccc(C2=Nn3c(nnc3-c3ccccc3OC)SC2)c1	/	-3.5	?
COc1ccc2cc1Oc1ccc(cc1)CC1c3cc(c(OC)cc3CCN1C)Oc1c(OC)c(OC)c(OC)c3c1C(C2)N(C)CC3 (stereo unspecified)	/	9.2	-13.9%
COc1ccc(C(=O)Nc2ccccc2C(N)=O)cc1	30.8%	-0.4	-0.2%
CC(=O)c1c(-c2ccccc2)[nH]c2ccccc12	3.8%	3.7	-30.0%
O=C(c1cccs1)N1N=C(c2ccccc2)CC1c1ccccc1O (stereo unspecified)	13.1%	8.1	17.8µM*
CCOc1ccc(N(C(=O)OC(C)(C)C)C(=O)c2ccc(O[Si](C)(C)C(C)(C)C)cc2)c(I)c1	/	-5.4	26.8%
COC(=O)COc1ccc(NC(=O)Cn2nc(-c3ccccc3)c3ccccc3c2=O)cc1	4.7%	-0.7	-12.2%
CCn1cnc2scc(-c3ccccc3)c2c1=O	14.4%	-0.9	-15.7%
CSCC[C@H](NC(=O)[C@H](CC(C)C)NC(=O)CNC(=O)[C@H](Cc1ccc(O)cc1)NC(=O)[C@H](Cc1ccccc1)NC(=O)[C@H](CCCCN)NC(=O)[C@H](CC(N)=O)NC(=O)[C@@H]1CCCN1C(=O)[C@H](CC(=O)O)NC(=O)[C@H](C)NC(=O)[C@@H]1CCC(=O)N1)C(N)=O	/	-1.4	0.2%
